This note sets out measurements from PubChem BioAssay (EPA / NIEHS).

Read-out in assay [1]: Matrix Metallopeptidase 9 (MMP9), MMP9 (gene 4318)
As to the kind of experiment: BSK_KF3CT_MMP9: BioMAP Diversity Plus: KF3CT Assay for Matrix Metallopeptidase 9 (MMP9) Biomarker Activity (AID 2283074). The conditions noted are these: primary human keratinocytes with fibroblasts; actives raise or lower the signal. In short, it runs like this: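 Keratinocyte plus foreskin fibroblast human primary skin co-culture was dosed with chemical and MMP-9 was quantified by ELISA 24 h later. Bidirectional curve fitting used DMSO as negative control and activity baseline.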

Read-out in assay [2]: urokinase plasminogen activator (uPA), PLAU (gene 5328)
In words: BSK_KF3CT_uPA: BioMAP Diversity Plus: KF3CT Assay for urokinase plasminogen activator (uPA) Biomarker Activity (AID 2283075). The conditions noted are these: primary human keratinocytes with fibroblasts; actives raise or lower the signal. In short, it runs like this:
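Human keratinocyte plus foreskin fibroblast primary co-culture exposed to chemical for 24 h. uPA levels were quantified by ELISA, and activity was fitted bidirectionally against a DMSO negative-control baseline.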

Read-out in assay [3]: CD40, CD40 (gene 958)
As to the kind of experiment: BSK_LPS_CD40: BioMAP Diversity Plus: LPS Assay for CD40 Biomarker Activity (AID 2283076). The conditions noted are these: primary human HUVEC with PBMC; actives raise or lower the signal. A digest of the protocol:
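Using a multiplexed primary human co-culture (umbilical vein endothelium plus PBMC), CD40 was read by ELISA 24 h after dosing, with cytotoxicity tracked by sulforhodamine B staining of parallel cultures and activity fitted bidirectionally versus DMSO.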

Read-out in assay [4]: E-selectin (Homo sapiens) (UniProt P16581)
As to the kind of experiment: BSK_LPS_Eselectin: BioMAP Diversity Plus: LPS Assay for Eselectin Biomarker Activity (AID 2283077). Conditions: primary human HUVEC with PBMC; actives raise or lower the signal. A digest of the protocol: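 Dose chemical onto LPS-driven HUVEC/PBMC co-culture; after 24 h, run ELISA for E-selectin; fit up- and down-going responses relative to DMSO control.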

Read-out in assay [5]: Interleukin-8 (IL8), CXCL8 (gene 3576)
As to the kind of experiment: BSK_LPS_IL8: BioMAP Diversity Plus: LPS Assay for Interleukin-8 (IL8) Biomarker Activity (AID 2283078). Conditions: primary human HUVEC with PBMC; actives raise or lower the signal. In short, it runs like this:
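In this LPS system, chemical-treated human umbilical vein endothelium/PBMC co-cultures were harvested at 24 h for IL-8 ELISA.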

Assay [6] is described as follows: BSK_LPS_SRB: Viability Assessment in the BioMAP Diversity Plus: LPS Assay (AID 2283079).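 Also: total protein by sulforhodamine B absorbance as a cytotoxicity measure; measured one day after compound addition; fitted in both directions against DMSO so loss or gain of signal counts.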 The conditions noted are these: primary human HUVEC with PBMC. A digest of the protocol: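 Cytotoxicity endpoint in human endothelial–PBMC co-culture: 24 h exposure, then SRB (0.1%) staining, 560 nm read.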
Read-out in assay [7]: Interleukin-1 alpha (IL1a), IL1A (gene 3552)
As to the kind of experiment: BSK_LPS_IL1a: BioMAP Diversity Plus: LPS Assay for Interleukin-1 alpha (IL1a) Biomarker Activity (AID 2283080). Conditions: primary human HUVEC with PBMC; actives raise or lower the signal. A digest of the protocol:
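Primary human HUVEC and PBMC co-culture stimulated with LPS is dosed and harvested at 24 h. Both increases and decreases in ELISA-measured IL-1a are scored relative to DMSO.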

Read-out in assay [8]: Monocyte Chemoattractant Protein-1 (MCP1), CCL2 (gene 6347)
As to the kind of experiment: BSK_LPS_MCP1: BioMAP Diversity Plus: LPS Assay for Monocyte Chemoattractant Protein-1 (MCP1) Biomarker Activity (AID 2283081). The conditions noted are these: primary human HUVEC with PBMC; actives raise or lower the signal. In short, it runs like this:
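Values derive from bidirectional fitting against DMSO of ELISA-measured MCP-1 in a human primary endothelial and mononuclear cell co-culture, 24 h after chemical addition under LPS activation.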

A short description of assay [9]: BSK_LPS_PGE2: BioMAP Diversity Plus: LPS Assay for Prostaglandin E2 (PGE2) Biomarker Activity (AID 2283082). The conditions noted are these: primary human HUVEC with PBMC; actives raise or lower the signal. A digest of the protocol:
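LPS-activated HUVEC/PBMC co-culture; cmpd dosed, 24 h; PGE2 by ELISA; bidirectional fit vs DMSO; SRB (0.1%, TCA-fixed, 560 nm) in parallel plates for overt cytotox.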

Read-out in assay [10]: Macrophage colony-stimulating factor (MCSF), CSF1 (gene 1435)
As to the kind of experiment: BSK_LPS_MCSF: BioMAP Diversity Plus: LPS Assay for Macrophage colony-stimulating factor (MCSF) Biomarker Activity (AID 2283083). The conditions noted are these: primary human HUVEC with PBMC; actives raise or lower the signal. In short, it runs like this: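 Bidirectional fit versus DMSO of ELISA-measured M-CSF in co-cultured human umbilical vein endothelial cells and PBMC, sampled 24 h after dosing.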

Read-out in assay [11]: Tissue Factor, F3 (gene 2152)
As to the kind of experiment: BSK_LPS_TissueFactor: BioMAP Diversity Plus: LPS Assay for Tissue Factor Biomarker Activity (AID 2283084). Conditions: primary human HUVEC with PBMC; actives raise or lower the signal. In short, it runs like this:
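Read-out: CD142 ELISA, 24 h. System: LPS-driven human endothelial/PBMC co-culture. Analysis: up- or down-signal fitted against DMSO.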

Read-out in assay [12]: Tumor necrosis factor (Homo sapiens) (UniProt P01375)
As to the kind of experiment: BSK_LPS_TNFa: BioMAP Diversity Plus: LPS Assay for Tumour Necrosis Factor alpha (TNFa) Biomarker Activity (AID 2283085). The conditions noted are these: primary human HUVEC with PBMC; actives raise or lower the signal. In short, it runs like this: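 Read-out is ELISA of TNFa in primary human endothelial cell–PBMC co-cultures at 24 h after compound. Activity in either direction was fitted against DMSO.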

Read-out in assay [13]: Vascular cell adhesion molecule 1 (VCAM1), VCAM1 (gene 7412)
As to the kind of experiment: BSK_LPS_VCAM1: BioMAP Diversity Plus: LPS Assay for Vascular cell adhesion molecule 1 (VCAM1) Biomarker Activity (AID 2283086). Conditions: primary human HUVEC with PBMC; actives raise or lower the signal. A digest of the protocol: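 HUVEC + PBMC co-culture, LPS system; compound 24 h; VCAM-1 by ELISA; bidirectional fit vs DMSO control; parallel SRB (0.1%, TCA-fixed, 560 nm) for cytotoxicity.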

Read-out in a further assay: CD38, CD38 (gene 952)
In words: BSK_SAg_CD38: BioMAP Diversity Plus: SAg Assay for CD38 Biomarker Activity (AID 2283087). Conditions: primary human HUVEC with PBMC; actives raise or lower the signal. In short, it runs like this:
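Human HUVEC plus PBMC co-culture stimulated with superantigen; CD38 measured by ELISA 24 h after chemical dosing. Fluorescence read-out, bidirectional fit against DMSO; cytotoxicity tracked in parallel by SRB and Alamar Blue.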

Read-out in assay [14]: CD40, CD40 (gene 958)
As to the kind of experiment: BSK_SAg_CD40: BioMAP Diversity Plus: SAg Assay for CD40 Biomarker Activity (AID 2283088). The conditions noted are these: primary human HUVEC with PBMC; actives raise or lower the signal. In short, it runs like this: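 Endpoint derived by fitting increases or decreases versus DMSO controls. CD40 is detected by fluorescence ELISA in a human vascular co-culture of endothelium and PBMC at 24 h.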

Read-out in the next assay: CD69, CD69 (gene 969)
As to the kind of experiment: BSK_SAg_CD69: BioMAP Diversity Plus: SAg Assay for CD69 Biomarker Activity (AID 2283089).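 As to AC50: cell surface CD69 protein quantified by ELISA with fluorescence detection.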 Conditions: primary human HUVEC with PBMC; actives raise or lower the signal. In short, it runs like this: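 Endothelial/PBMC co-culture; chemical added; 24 h incubation; CD69 ELISA with fluorescence detection; bidirectional fit vs DMSO.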

Read-out in assay [15]: Monocyte Chemoattractant Protein-1 (MCP1), CCL2 (gene 6347)
In words: BSK_SAg_MCP1: BioMAP Diversity Plus: SAg Assay for Monocyte Chemoattractant Protein-1 (MCP1) Biomarker Activity (AID 2283090). The conditions noted are these: primary human HUVEC with PBMC; actives raise or lower the signal. A digest of the protocol: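 MCP-1 levels in the endothelial–PBMC SAg co-culture were quantified by ELISA at 24 h post-dosing; both increases and decreases versus DMSO scored. Cytotoxicity monitored by SRB total protein in parallel cultures.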

Read-out in assay [16]: E-selectin (Homo sapiens) (UniProt P16581)
In words: BSK_SAg_Eselectin: BioMAP Diversity Plus: SAg Assay for Eselectin Biomarker Activity (AID 2283091). The conditions noted are these: primary human HUVEC with PBMC; actives raise or lower the signal. A digest of the protocol:
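Endpoint values derive from bidirectional fitting relative to DMSO, using ELISA-measured E-selectin in a human vascular co-culture (umbilical vein endothelium plus PBMC) sampled 24 h after dosing.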

Read-out in assay [17]: Monokine induced gamma interferon (MIG), CXCL9 (gene 4283)
In words: BSK_SAg_MIG: BioMAP Diversity Plus: SAg Assay for Monokine induced gamma interferon (MIG) Biomarker Activity (AID 2283092). The conditions noted are these: primary human HUVEC with PBMC; actives raise or lower the signal. In short, it runs like this:
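Measures CXCL9 protein by ELISA in a human vascular primary-cell co-culture (umbilical vein endothelium with PBMC) 24 h after chemical addition. Activity is scored up or down from the DMSO control.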

Activity calls are given as the source filed them. The calls were made as follows: active = hit-call score of the fitted dose curve at least 0.9, where 1 is the maximum; inactive = score below 0.9.

E-selectin (Homo sapiens), sequence (P16581 whole entry, looked up): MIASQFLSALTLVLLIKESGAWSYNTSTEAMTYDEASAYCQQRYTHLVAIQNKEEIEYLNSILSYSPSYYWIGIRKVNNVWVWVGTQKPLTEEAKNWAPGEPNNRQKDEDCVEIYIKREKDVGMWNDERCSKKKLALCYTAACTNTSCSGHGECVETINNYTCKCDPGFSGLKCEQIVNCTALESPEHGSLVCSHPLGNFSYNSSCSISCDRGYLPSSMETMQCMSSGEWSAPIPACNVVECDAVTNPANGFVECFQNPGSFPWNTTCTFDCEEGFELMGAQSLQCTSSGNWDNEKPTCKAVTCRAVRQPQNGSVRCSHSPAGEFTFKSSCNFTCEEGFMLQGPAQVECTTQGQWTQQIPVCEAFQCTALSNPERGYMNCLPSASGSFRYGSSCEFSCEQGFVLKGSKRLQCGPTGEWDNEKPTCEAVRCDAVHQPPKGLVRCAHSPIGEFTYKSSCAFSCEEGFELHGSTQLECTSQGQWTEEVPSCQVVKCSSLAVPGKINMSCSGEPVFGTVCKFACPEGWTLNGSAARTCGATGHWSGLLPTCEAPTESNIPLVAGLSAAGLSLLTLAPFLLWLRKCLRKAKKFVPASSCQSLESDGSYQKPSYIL
Tumor necrosis factor (Homo sapiens), sequence (P01375 whole entry, looked up): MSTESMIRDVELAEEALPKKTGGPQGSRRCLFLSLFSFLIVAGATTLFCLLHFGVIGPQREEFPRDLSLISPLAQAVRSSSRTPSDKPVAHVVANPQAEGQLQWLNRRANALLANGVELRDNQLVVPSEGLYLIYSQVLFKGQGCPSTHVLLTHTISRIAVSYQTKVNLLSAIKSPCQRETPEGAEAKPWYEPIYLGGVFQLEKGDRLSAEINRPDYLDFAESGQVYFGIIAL

Turning to `CCO[Si](CCCNC(N)=O)(OCC)OCC`, the outcome was “inactive” in assay [1]; “inactive” in assay [2]; “inactive” with CD40, CD40 (gene 958) [3]; “inactive” in assay [4]; “inactive” in [5]; “inactive” in assay [6]. The outcome in [7], in assay [8], in assay [9], in [10], in [11] and in assay [12] was inactive. Further, the outcome in assay [13] was “inactive”; in the assay with CD38, CD38 (gene 952), “inactive”; with CD40, CD40 (gene 958) [14], “inactive”; in the assay with CD69, CD69 (gene 969) it was “inactive”; in assay [15], “inactive”; in assay [16], “inactive”.
Take `CCCCCCCCOc1ccc(C(=O)c2ccccc2)c(O)c1`: the result in [1], in assay [2], in assay [4], in assay [5], in [6] and in assay [7] was inactive. The outcome in assay [8] is “inactive”; in [9], “inactive”; in assay [10], “inactive”; in assay [12], “inactive”; in [13], “inactive”; with CD69, CD69 (gene 969), “inactive”. Also, the result in assay [15], in [16] and in assay [17] was inactive. In addition, the AC50 in the assay with CD40, CD40 (gene 958) [3] is 25.3 µM (active); in assay [11] it was 12.6 µM (active); with CD38, CD38 (gene 952), 15.7 µM (active); with CD40, CD40 (gene 958) [14] it was 30.3 µM (active).
In the case of `CO[C@H]1/C=C/O[C@@]2(C)Oc3c(C)c(O)c4c(O)c(c(/C=N/N5CCN(C)CC5)c(O)c4c3C2=O)NC(=O)/C(C)=C\C=C\[C@H](C)[C@H](O)[C@@H](C)[C@@H](O)[C@@H](C)[C@H](OC(C)=O)[C@@H]1C`, the outcome in assay [1] was “inactive”; in [2] it was “inactive”; in the assay with CD40, CD40 (gene 958) [3], “inactive”; in assay [4] it was “inactive”; in assay [5], “inactive”; in assay [6], “inactive”. Moreover, the result in [7], in [8], in assay [9], in [10], in [11] and in assay [12] was inactive. For the same molecule, the outcome is “inactive” in assay [13]; “inactive” in the assay with CD38, CD38 (gene 952); “inactive” in the assay with CD40, CD40 (gene 958) [14]; “inactive” in assay [15]; “inactive” in [16]; “inactive” in assay [17]. Further, the AC50 with CD69, CD69 (gene 969) was 0.64 µM (active).

As usually defined, the AC50 is the concentration giving half of the maximal activity seen.
